Our source for the z-score values is PubChem BioAssay.

Structures are written as SMILES. Activity calls are given as the source filed them.

Experiment [1] is described as follows: compound effects on lung adenocarcinoma cell viability – A549, calcein-AM fluorescence, 48 h, basal, profiling panel (AID 1162). Particulars: higher = more signal.
Experiment [2] in a line: compound effects on differentiated 3T3-L1 adipocyte viability – cell-based, 3T3-L1 adipocytes, calcein-AM fluorescence, 48 h, basal, profiling panel (AID 1163). Particulars: 3T3-L1 adipocytes viability, higher = more signal.
The nature of experiment [3]: compound effects on hepatocellular carcinoma cell viability – HepG2, calcein-AM fluorescence, 48 h, basal, profiling panel (AID 1164). The following applies: higher = more signal.
The nature of experiment [4]: compound effects on multiple myeloma cell viability – MM1S, calcein-AM fluorescence, 48 h, basal, profiling panel (AID 1165).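 Also: viability of MM1S multiple myeloma cells under basal unstimulated conditions.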 Particulars: higher = more signal.
Experiment [5] is described as follows: calcein-AM signal in unstimulated myeloma cells – cell-based, calcein-AM fluorescence, 48 h, PK04 Diversity Set, profiling panel (AID 1166).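 Also: cells grown under basal conditions without added stimulus.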 The following applies: RPMI8226 myeloma viability, higher = more signal.
Experiment [6] is described as follows: JC-1 mitochondrial signal, unstimulated HepG2 cells – cell-based, JC-1 fluorescence, 24 h, 100 nL compound, profiling panel (AID 1167). Particulars: HepG2 mitochondrial potential, higher = more signal.
Experiment [7] in a line: JC-1 mitochondrial signal, unstimulated adipocytes – cell-based, JC-1 fluorescence, 3T3-L1 adipocytes, 24 h, 100 nL compound, profiling panel (AID 1168). Particulars: JC-1 mitochondrial fluorescence, higher = more signal, called active from +8 up or from −8 down.
Experiment [8] is described as follows: JC-1 mitochondrial signal, unstimulated myeloma cells – cell-based, JC-1 fluorescence, RPMI8226, 24 h, 100 nL compound, profiling panel (AID 1169). The following applies: JC-1 mitochondrial potential fluorescence, higher = more signal.
Experiment [9] is described as follows: JC-1 mitochondrial signal, unstimulated MM1S myeloma – cell-based, JC-1 fluorescence, 24 h, 100 nL compound, profiling panel (AID 1170). Particulars: MM1S mitochondrial potential, higher = more signal.
Experiment [10] in a line: resazurin metabolic signal in A549 cells – cell-based, resazurin fluorescence, 24 h, PK04 Diversity Set, profiling panel (AID 1171). The following applies: A549 viability, higher = more signal, called active from +8 up or from −8 down.
Also: test concentration not given here.

With `O=C(O)C1=CC[C@H]2C(=O)N(c3ccccc3)C(=O)[C@@H]12`, the z-score in experiment [1] was -1.05; in experiment [2], -0.261; in experiment [3] it was -0.625; in experiment [4], -0.911; in experiment [5] it was -0.222; in experiment [6], -0.915. Also, the z-score in [7] is -0.162 (inactive); in experiment [8], 0.364; in [9], -1.46; in [10], 0.64 (inactive).

For `CC(C)C[C@@H]1NC(=O)[C@@H]2C[C@H](C(=O)NCCCCCNC(=O)CS)[C@H](c3ccc(O)cc3)N2C1=O`, the z-score in experiment [1] is 0.161; in experiment [2], 2.21; in experiment [3], -0.787; in experiment [4], -0.263; in experiment [5] it was -0.782; in experiment [6], -0.63. Moreover, the z-score was -0.195 (inactive) in experiment [7], 0.393 in [8], -1.1 in experiment [9] and 0.16 (inactive) in [10].

Consider `COCCOC(=O)N1C(=O)[C@@]2(c3cc(C#CCC(C(=O)OC)C(=O)OC)ccc31)[C@H](c1ccc(O)cc1)N1[C@H](c3ccccc3)[C@H](c3ccccc3)OC(=O)[C@H]1[C@@H]2C(=O)N1CCc2cc(OC)c(OC)cc2C1`, for which the z-score in experiment [1] is 0.393; in experiment [2], 0.632; in [3], 0.806; in experiment [4], -0.243; in experiment [5] it was -3.34; in experiment [6], 0.763. For the same compound, the z-score in [7] was -0.291 (inactive); in experiment [8], -1.15; in [9] it was 0.22; in experiment [10], 0.742 (inactive).

As to `COCCOC(=O)N1C(=O)[C@@]2(c3cc(C#CC4=CCCCC4)ccc31)[C@H](c1ccc(O)cc1)N1[C@H](c3ccccc3)[C@H](c3ccccc3)OC(=O)[C@H]1[C@@H]2C(=O)N1CCc2cc(OC)c(OC)cc2C1`, the z-score in experiment [1] is -0.565; in experiment [2], -0.154; in [3] it was -0.493; in experiment [4], 0.0055; in [5], -1.33; in experiment [6], 0.0573. In addition, the z-score is 1.8 (inactive) in experiment [7], -1.11 in experiment [8], -0.432 in experiment [9] and 0.0836 (inactive) in experiment [10].

As for `C=CCNC(=O)[C@H]1[C@@H]2C(=O)O[C@@H](c3ccccc3)[C@@H](c3ccccc3)N2[C@@H](c2ccc(OCCO)cc2)[C@]12C(=O)Nc1ccc(C#Cc3ccc(OC)cc3)cc12`, the z-score in experiment [1] is -1.09; in experiment [2], 2.01; in [3] it was -0.845; in experiment [4], -0.291; in experiment [5] it was -2.14; in experiment [6] it was -1.38. Also, the z-score in [7] was 3.11 (inactive); in experiment [8] it was -1.22; in experiment [9], -0.867; in experiment [10], -1.04 (inactive).

For the compound `COC(=O)C1=CC(c2ccc(CO)cc2)=CC(C2CC2)N(Cc2cc3c(cc2Br)OCO3)C=C1C(=O)OC` (stereo not given), the z-score was -0.0232 in experiment [1]; 0.679 in experiment [2]; 0.522 in [3]; -0.785 in experiment [4]; -2.39 in experiment [5]; 0.733 in experiment [6]. Besides, the z-score was 0.278 (inactive) in experiment [7], -0.563 in [8], -1.34 in [9] and -1.15 (inactive) in experiment [10].

As to `O=C1O[C@H](c2ccccc2)[C@H](c2ccccc2)N2[C@H]1[C@@H](C(=O)N1CCCCCCC1)[C@]1(C(=O)Nc3ccc(C#CCCO)cc31)[C@H]2c1ccc(O)cc1`, the z-score in experiment [1] is 1.53; in experiment [2], 0.0496; in experiment [3], 1.22; in experiment [4], -0.149; in experiment [5], 0.0392; in experiment [6], 0.638. Also, the z-score in [7] is 0.547 (inactive); in experiment [8], -0.146; in experiment [9] it was -0.979; in experiment [10], 0.798 (inactive).

As to `CCCCN1CC=CC23O[C@@H]4C=CCCOC(=O)C4[C@H]2C(=O)N(CCO)[C@@H]3C1=O` (stereo not given in full), the z-score is -0.725 in experiment [1]; 0.0904 in experiment [2]; -2.09 in experiment [3]; 0.303 in experiment [4]; -0.105 in experiment [5]; -0.508 in experiment [6]. Also, the z-score in experiment [7] was 0.0409 (inactive); in experiment [8], 0.0612; in experiment [9], 0.37; in experiment [10], -0.288 (inactive).

Regarding `COC(=O)C1=CC(CCCO)=CC(c2ccc(CN3CCCC3)cc2)N(C)C=C1C(=O)OC` (stereo not given), the z-score in [1] was 0.71; in [2], -0.0962; in [3] it was 0.204; in experiment [4], 0.608; in experiment [5], 0.433; in experiment [6], 0.91. Moreover, the z-score in experiment [7] was 0.735 (inactive); in experiment [8] it was 0.173; in [9], -0.537; in experiment [10], -0.632 (inactive).

As for `CN1C(=O)C2CC=C(C3=CCO[C@@H]3[C@H]3CCCN3S(=O)(=O)c3ccccc3[N+](=O)[O-])CC2C1=O` (stereo not given in full), the z-score in experiment [1] is -0.477; in experiment [2] it was 0.102; in experiment [3], 0.302; in experiment [4], -0.355; in experiment [5], -0.0289; in [6] it was -1.25. Besides, the z-score in [7] is -0.655 (inactive); in [8], -0.12; in experiment [9], -0.242; in [10], 0.47 (inactive).

For the compound `CC(C)[Si]1(C(C)C)OCc2cc(-c3ccc(-c4ccc(Cl)c(Cl)c4)o3)nc(-c3ccc(Oc4ccccc4)cc3)c21`, the z-score in [1] is -0.222; in experiment [2], -1.06; in [3], -0.879; in experiment [4] it was 0.0719; in experiment [5] it was -0.605; in experiment [6] it was 0.213. The z-score in experiment [7] was -0.966 (inactive); in experiment [8] it was 0.17; in experiment [9], 0.0397; in experiment [10] it was -0.232 (inactive).

Turning to `Cc1ccc(S[C@]2(C(=O)NC3CC3)CC(=O)N(C3Cc4ccccc4C3)[C@@H]2c2ccc(CO)cc2I)cc1`, the z-score was 0.828 in [1]; 0.689 in [2]; 0.193 in experiment [3]; -2.21 in experiment [4]; -1.9 in experiment [5]; -0.24 in experiment [6]. In addition, the z-score is -0.411 (inactive) in experiment [7], -0.502 in experiment [8], -0.499 in experiment [9] and 0.395 (inactive) in [10].

With `COCCOC(=O)N1C(=O)[C@@]2(c3cc(C#CCNC(N)=O)ccc31)[C@H](C(=O)N1CCN(c3ncccn3)CC1)[C@H]1C(=O)O[C@H](c3ccccc3)[C@H](c3ccccc3)N1[C@@H]2c1ccc(O)cc1`, the z-score in experiment [1] was 0.722; in [2] it was -0.118; in [3] it was 0.568; in experiment [4], 0.445; in experiment [5], 1.17; in experiment [6] it was 0.866. The z-score in experiment [7] is -0.709 (inactive); in [8], -0.0604; in experiment [9], -0.564; in [10] it was -0.824 (inactive).

As for `C=CCNC(=O)[C@H]1[C@@H]2C(=O)O[C@@H](c3ccccc3)[C@@H](c3ccccc3)N2[C@@H](c2ccc(OCCO)cc2)[C@]12C(=O)N(C(=O)OCCOC)c1ccc(C#CCNC(N)=O)cc12`, the z-score is 0.0935 in experiment [1]; -0.585 in experiment [2]; 0.854 in [3]; 0.952 in experiment [4]; 1.27 in experiment [5]; 0.0391 in experiment [6]. Moreover, the z-score was 0.668 (inactive) in experiment [7], -0.596 in experiment [8], -0.919 in [9] and -0.226 (inactive) in experiment [10].

For the compound `CCCCN1CC=CC23O[C@@H]4/C=C\CCC(C)OC(=O)C4[C@H]2C(=O)N(CCO)[C@@H]3C1=O` (stereo not given in full), the z-score was -0.266 in experiment [1]; 0.555 in experiment [2]; -0.406 in [3]; -0.0157 in experiment [4]; -1.19 in experiment [5]; 0.0609 in [6]. Also, the z-score in experiment [7] is -0.0386 (inactive); in [8], 0.881; in experiment [9], 0.213; in experiment [10], 0.265 (inactive).
